Results on nine sequences are retold here after article PMC11006913.

What all share (assay): PBM; 200 nM protein, PBS
What all share (conditions): dsDNA, one strand shown

In experiment [1] the target is HESX1 (Homo sapiens, UniProt Q9UBX0 95-180, R165K).
Experiment [2] addresses ALX4 (Homo sapiens, UniProt Q9H161 200-286).
The target of experiment [3] is PRRX1 (Homo sapiens, UniProt P54821 80-166, F113S).
Experiment [4] deals with ALX4 (Homo sapiens, UniProt Q9H161 200-286, Q225E).
The target of experiment [5] is HESX1 (Homo sapiens, UniProt Q9UBX0 95-180).
HESX1 (Homo sapiens, UniProt Q9UBX0 95-180), sequence (Q9UBX0 95-180): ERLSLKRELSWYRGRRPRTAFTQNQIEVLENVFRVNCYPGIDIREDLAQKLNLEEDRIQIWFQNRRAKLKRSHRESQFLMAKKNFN
Experiment [6] addresses MSX2 (Homo sapiens, UniProt P35548 130-214, R199I).
Experiment [7] addresses ALX1 (Homo sapiens, UniProt Q15699 118-204, L144V).
Experiment [8] addresses ALX1 (Homo sapiens, UniProt Q15699 118-204, L144R).
In experiment [9] the target is PROP1 (Homo sapiens, UniProt O75360 56-141).
PROP1 (Homo sapiens, UniProt O75360 56-141), sequence (O75360 56-141): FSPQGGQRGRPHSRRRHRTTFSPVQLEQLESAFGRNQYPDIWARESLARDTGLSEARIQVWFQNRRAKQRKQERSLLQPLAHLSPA
Experiment [10] concerns the target HESX1 (Homo sapiens, UniProt Q9UBX0 95-180, R109Q).
Experiment [11] concerns the target PROP1 (Homo sapiens, UniProt O75360 56-141, R99H).
The next experiment has as its target ALX3 (Homo sapiens, UniProt O95076 139-225, L168Q).
Experiment [12] concerns the target HESX1 (Homo sapiens, UniProt Q9UBX0 95-180, P111T).
In experiment [13] the target is PROP1 (Homo sapiens, UniProt O75360 56-141, F88S).
PROP1 (Homo sapiens, UniProt O75360 56-141, F88S), sequence (O75360 56-141 F88S): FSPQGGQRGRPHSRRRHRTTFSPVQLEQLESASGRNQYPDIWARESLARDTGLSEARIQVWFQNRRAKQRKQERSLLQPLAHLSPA
For experiment [14], the target named is MSX2 (Homo sapiens, UniProt P35548 130-214, F161Y).
MSX2 (Homo sapiens, UniProt P35548 130-214, F161Y), sequence (P35548 130-214 F161Y): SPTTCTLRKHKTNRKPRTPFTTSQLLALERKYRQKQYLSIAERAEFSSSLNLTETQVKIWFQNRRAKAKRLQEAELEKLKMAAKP
In experiment [15] the target is HESX1 (Homo sapiens, UniProt Q9UBX0 95-180, F115L).
HESX1 (Homo sapiens, UniProt Q9UBX0 95-180, F115L), sequence (Q9UBX0 95-180 F115L): as the sequence (Q9UBX0 95-180) above, with F21L counted along it
Experiment [16] has as its target PRRX1 (Homo sapiens, UniProt P54821 80-166).
In experiment [17] the target is ALX1 (Homo sapiens, UniProt Q15699 118-204).
ALX1 (Homo sapiens, UniProt Q15699 118-204), sequence (Q15699 118-204): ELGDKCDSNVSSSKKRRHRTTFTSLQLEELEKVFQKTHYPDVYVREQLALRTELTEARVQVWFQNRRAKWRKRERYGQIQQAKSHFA

HESX1 (Homo sapiens, UniProt Q9UBX0 95-180, P111T), sequence (Q9UBX0 95-180 P111T): as the sequence (Q9UBX0 95-180) above, with P17T counted along it
HESX1 (Homo sapiens, UniProt Q9UBX0 95-180, R109Q), sequence (Q9UBX0 95-180 R109Q): as the sequence (Q9UBX0 95-180) above, with R15Q counted along it
HESX1 (Homo sapiens, UniProt Q9UBX0 95-180, R165K), sequence (Q9UBX0 95-180 R165K): as the sequence (Q9UBX0 95-180) above, with R71K counted along it
ALX1 (Homo sapiens, UniProt Q15699 118-204, L144V), sequence (Q15699 118-204 L144V): as the sequence (Q15699 118-204) above, with L27V counted along it
PROP1 (Homo sapiens, UniProt O75360 56-141, R99H), sequence (O75360 56-141 R99H): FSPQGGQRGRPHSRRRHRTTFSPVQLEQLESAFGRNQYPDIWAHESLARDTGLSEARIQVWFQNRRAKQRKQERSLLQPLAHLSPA
ALX1 (Homo sapiens, UniProt Q15699 118-204, L144R), sequence (Q15699 118-204 L144R): as the sequence (Q15699 118-204) above, with L27R counted along it
ALX3, sequence (O95076 139-225 L168Q): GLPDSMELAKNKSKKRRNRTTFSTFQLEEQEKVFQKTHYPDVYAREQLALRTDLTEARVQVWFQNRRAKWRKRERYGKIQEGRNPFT
MSX2 (Homo sapiens, UniProt P35548 130-214, R199I), sequence (P35548 130-214 R199I): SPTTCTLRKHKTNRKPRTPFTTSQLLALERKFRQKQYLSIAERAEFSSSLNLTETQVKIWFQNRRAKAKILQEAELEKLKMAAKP
PRRX1 (Homo sapiens, UniProt P54821 80-166), sequence (P54821 80-166): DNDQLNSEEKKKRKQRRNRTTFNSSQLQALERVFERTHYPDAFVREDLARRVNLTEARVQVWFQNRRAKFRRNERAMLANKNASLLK
ALX4 (Homo sapiens, UniProt Q9H161 200-286), sequence (Q9H161 200-286): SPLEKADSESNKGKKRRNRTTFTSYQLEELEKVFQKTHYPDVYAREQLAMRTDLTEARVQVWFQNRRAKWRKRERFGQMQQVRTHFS
PRRX1 (Homo sapiens, UniProt P54821 80-166, F113S), sequence (P54821 80-166 F113S): as the sequence (P54821 80-166) above, with F34S counted along it
ALX4 (Homo sapiens, UniProt Q9H161 200-286, Q225E), sequence (Q9H161 200-286 Q225E): as the sequence (Q9H161 200-286) above, with Q26E counted along it

For the sequence ATAATTGC, the binding signal was 12.2 upbm affinity estimate (log intensity, higher = more binding, comparable within an allelic series) with HESX1 [1]; 13.6 upbm affinity estimate (log intensity, higher = more binding, comparable within an allelic series) with ALX4 [2]; 11.1 upbm affinity estimate (log intensity, higher = more binding, comparable within an allelic series) in the experiment with PRRX1 [3]; 12.7 upbm affinity estimate (log intensity, higher = more binding, comparable within an allelic series) in the experiment with ALX4 [4]; 12.4 upbm affinity estimate (log intensity, higher = more binding, comparable within an allelic series) in the experiment with HESX1 [5]; 12.9 upbm affinity estimate (log intensity, higher = more binding, comparable within an allelic series) with MSX2 [6]. For the same sequence, the binding signal is 11.4 upbm affinity estimate (log intensity, higher = more binding, comparable within an allelic series) with ALX1 [7]; 11.1 upbm affinity estimate (log intensity, higher = more binding, comparable within an allelic series) with ALX1 [8]; 11.1 upbm affinity estimate (log intensity, higher = more binding, comparable within an allelic series) with PROP1 [9]; 8.36 upbm affinity estimate (log intensity, higher = more binding, comparable within an allelic series) with HESX1 [10]; 10.9 upbm affinity estimate (log intensity, higher = more binding, comparable within an allelic series) with PROP1 [11]; 10.3 upbm affinity estimate (log intensity, higher = more binding, comparable within an allelic series) in the experiment with ALX3. Also, the binding signal with HESX1 [12] was 10.6 upbm affinity estimate (log intensity, higher = more binding, comparable within an allelic series); in the experiment with PROP1 [13], 7.6 upbm affinity estimate (log intensity, higher = more binding, comparable within an allelic series); with MSX2 [14] it was 13.6 upbm affinity estimate (log intensity, higher = more binding, comparable within an allelic series); with HESX1 [15], 7.74 upbm affinity estimate (log intensity, higher = more binding, comparable within an allelic series); with PRRX1 [16], 13.2 upbm affinity estimate (log intensity, higher = more binding, comparable within an allelic series).

AGGGTCCC: the binding signal in the experiment with HESX1 [1] is 6.51 upbm affinity estimate (log intensity, higher = more binding, comparable within an allelic series); in the experiment with HESX1 [5], 6.48 upbm affinity estimate (log intensity, higher = more binding, comparable within an allelic series); in the experiment with HESX1 [10], 6.45 upbm affinity estimate (log intensity, higher = more binding, comparable within an allelic series); with HESX1 [12], 6.51 upbm affinity estimate (log intensity, higher = more binding, comparable within an allelic series); with HESX1 [15], 6.53 upbm affinity estimate (log intensity, higher = more binding, comparable within an allelic series).

Consider GCCAGACC, for which the binding signal was 6.33 upbm affinity estimate (log intensity, higher = more binding, comparable within an allelic series) with HESX1 [1]; 6.38 upbm affinity estimate (log intensity, higher = more binding, comparable within an allelic series) in the experiment with HESX1 [5]; 6.33 upbm affinity estimate (log intensity, higher = more binding, comparable within an allelic series) with HESX1 [10]; 6.36 upbm affinity estimate (log intensity, higher = more binding, comparable within an allelic series) in the experiment with HESX1 [12]; 6.43 upbm affinity estimate (log intensity, higher = more binding, comparable within an allelic series) with HESX1 [15].

With CCGTAGGC, the binding signal with HESX1 [1] was 6.41 upbm affinity estimate (log intensity, higher = more binding, comparable within an allelic series); with HESX1 [5], 6.44 upbm affinity estimate (log intensity, higher = more binding, comparable within an allelic series); with HESX1 [10] it was 6.53 upbm affinity estimate (log intensity, higher = more binding, comparable within an allelic series); in the experiment with HESX1 [12] it was 6.41 upbm affinity estimate (log intensity, higher = more binding, comparable within an allelic series); with HESX1 [15], 6.48 upbm affinity estimate (log intensity, higher = more binding, comparable within an allelic series).

Consider CCGAGACC, for which the binding signal with HESX1 [1] is 6.38 upbm affinity estimate (log intensity, higher = more binding, comparable within an allelic series); with HESX1 [5], 6.35 upbm affinity estimate (log intensity, higher = more binding, comparable within an allelic series); with PROP1 [9], 6.57 upbm affinity estimate (log intensity, higher = more binding, comparable within an allelic series); in the experiment with HESX1 [10], 6.45 upbm affinity estimate (log intensity, higher = more binding, comparable within an allelic series); with PROP1 [11] it was 6.84 upbm affinity estimate (log intensity, higher = more binding, comparable within an allelic series); with ALX3 it was 7.73 upbm affinity estimate (log intensity, higher = more binding, comparable within an allelic series). For the same sequence, the binding signal is 6.33 upbm affinity estimate (log intensity, higher = more binding, comparable within an allelic series) with HESX1 [12]; 6.43 upbm affinity estimate (log intensity, higher = more binding, comparable within an allelic series) with PROP1 [13]; 6.5 upbm affinity estimate (log intensity, higher = more binding, comparable within an allelic series) with HESX1 [15].

Regarding CAGCCAGG, the binding signal with HESX1 [1] is 6.31 upbm affinity estimate (log intensity, higher = more binding, comparable within an allelic series); with HESX1 [5], 6.36 upbm affinity estimate (log intensity, higher = more binding, comparable within an allelic series); with HESX1 [10], 6.38 upbm affinity estimate (log intensity, higher = more binding, comparable within an allelic series); with HESX1 [12] it was 6.49 upbm affinity estimate (log intensity, higher = more binding, comparable within an allelic series); in the experiment with HESX1 [15], 6.49 upbm affinity estimate (log intensity, higher = more binding, comparable within an allelic series).

GCAATTAC: the binding signal with HESX1 [1] is 11.4 upbm affinity estimate (log intensity, higher = more binding, comparable within an allelic series); with HESX1 [5], 11.5 upbm affinity estimate (log intensity, higher = more binding, comparable within an allelic series); in the experiment with MSX2 [6] it was 12.5 upbm affinity estimate (log intensity, higher = more binding, comparable within an allelic series); in the experiment with HESX1 [10], 8.2 upbm affinity estimate (log intensity, higher = more binding, comparable within an allelic series); with HESX1 [12], 9.93 upbm affinity estimate (log intensity, higher = more binding, comparable within an allelic series); in the experiment with MSX2 [14], 13.4 upbm affinity estimate (log intensity, higher = more binding, comparable within an allelic series). Further, the binding signal with HESX1 [15] is 7.19 upbm affinity estimate (log intensity, higher = more binding, comparable within an allelic series).

Take CAGGCGCC: the binding signal with HESX1 [1] is 6.55 upbm affinity estimate (log intensity, higher = more binding, comparable within an allelic series); with HESX1 [5] it was 6.51 upbm affinity estimate (log intensity, higher = more binding, comparable within an allelic series); with HESX1 [10], 6.57 upbm affinity estimate (log intensity, higher = more binding, comparable within an allelic series); with HESX1 [12] it was 6.52 upbm affinity estimate (log intensity, higher = more binding, comparable within an allelic series); in the experiment with HESX1 [15], 6.58 upbm affinity estimate (log intensity, higher = more binding, comparable within an allelic series).

Take GCAGGCGC: the binding signal was 6.11 upbm affinity estimate (log intensity, higher = more binding, comparable within an allelic series) with HESX1 [1]; 5.98 upbm affinity estimate (log intensity, higher = more binding, comparable within an allelic series) with HESX1 [5]; 5.82 upbm affinity estimate (log intensity, higher = more binding, comparable within an allelic series) with ALX1 [7]; 5.84 upbm affinity estimate (log intensity, higher = more binding, comparable within an allelic series) with ALX1 [8]; 6.31 upbm affinity estimate (log intensity, higher = more binding, comparable within an allelic series) with HESX1 [10]; 6.16 upbm affinity estimate (log intensity, higher = more binding, comparable within an allelic series) with HESX1 [12]. Also, the binding signal in the experiment with HESX1 [15] was 6.37 upbm affinity estimate (log intensity, higher = more binding, comparable within an allelic series); in the experiment with ALX1 [17] it was 5.72 upbm affinity estimate (log intensity, higher = more binding, comparable within an allelic series).
